# Assay results: PubChem BioAssay (Tox21)
# Several values for one entry are separate records, joined by “and”; a condition that tells them apart may be missing. Equal values may be shown once. Where a structure was tested more than once in an assay, its records may differ in their call. Activity calls are given as the source filed them. Entries that show only a call come without a potency. Unless noted, calls come from the whole dose curve; as a rule, active = well fitted curve in the direction sought with a large enough effect in the repeat runs; inconclusive = weak or mixed curves; inactive = no such curve, though single readings can be large; an effect the other way counts as inactive or inconclusive.
# Columns and labels:
# [1] = qHTS assay to identify small molecule antagonists of the glucocorticoid receptor (GR) signaling pathway - cell viability counter screen (AID 720693); note: nearly all actives have a fitted effect of over 55% in size
# [2] = qHTS assay for identifying genotoxic compounds that show differential cytotoxicity against isogenic chicken DT40 cell lines with known DNA damage response pathways - wild type cell line (AID 743012); note: nearly all actives have a fitted effect of over 60% in size; note: potency is the fitted concentration of half-maximal effect
# In short: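 CellTiter-Glo luminescence readout of viability in wild type DT40 cells after 40 h compound exposure at 37 C/5% CO2; 300 cells/well; reagent incubated 30 min at room temperature before reading.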
# [3] = qHTS assay for identifying genotoxic compounds that show differential cytotoxicity against isogenic chicken DT40 cell lines with known DNA damage response pathways - Rev3 mutant cell line (AID 743014); note: nearly all actives have a fitted effect of over 55% in size; note: potency is the fitted concentration of half-maximal effect
# [4] = qHTS assay for identifying genotoxic compounds that show differential cytotoxicity against isogenic chicken DT40 cell lines with known DNA damage response pathways - Rad54/Ku70 mutant cell line (AID 743015); note: nearly all actives have a fitted effect of over 60% in size; note: potency is the fitted concentration of half-maximal effect
# [5] = qHTS assay to identify small molecule antagonists of the androgen receptor (AR) signaling pathway - cell viability counter screen (AID 743033; note: nearly all actives have a fitted effect of over 45% in size)
# [6] = qHTS assay to identify small molecule antagonists of the androgen receptor (AR) signaling pathway using the MDA cell line - cell viability counter screen (AID 743041; note: nearly all actives have a fitted effect of over 45% in size)
# In short: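 Cytotoxicity counter screen: MDA-kb2 AR-luc cells, compound + R1881, 16 h, 37C, 0% CO2; CellTiter-Fluor added at 15.5 h, fluorescence read after 30 min.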
# [7] = qHTS assay to identify small molecule antagonists of the thyroid receptor (TR) signaling pathway - cell viability counter screen (AID 743064); note: nearly all actives have a fitted effect of over 50% in size
# In short: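 Same-well viability check: GH3.TRE-Luc cells stimulated with 1 nM T3 alongside test compound for 23.5 h, followed by CellTiter-Fluor fluorescence.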
# [8] = qHTS assay to identify small molecule antagonists of the thyroid receptor (TR) signaling pathway (AID 743065); note: series mostly up to about 70 µM; nearly all actives have a fitted effect of over 55% in size
# In short: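 GH3.TRE-Luc rat pituitary cells (two TREs driving luciferase) were dosed with compound, then stimulated with 1 nM T3 (final) for 23.5 h at 37 C. ONE-Glo luminescence was the read-out, with CellTiter-Fluor fluorescence as the cytotoxicity counter-screen.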
# [9] = test system: thyroid hormone receptor (rat, GH3 cells); assay: qHTS assay to identify small molecule agonists of the thyroid receptor (TR) signaling pathway (AID 743066; calls by dose curve)
# [10] = qHTS assay to identify small molecule antagonists of the estrogen receptor alpha (ER-alpha) signaling pathway - cell viability counter screen (AID 743074; calls by dose curve;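 note: HEK293 cells carrying ER-alpha-UAS-bla reporter stimulated with 17beta-estradiol; nearly all actives have a fitted effect of over 45% in size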)
# [11] = qHTS assay to identify small molecule antagonists of the estrogen receptor alpha (ER-alpha) signaling pathway using the BG1 cell line - cell viability counter screen (AID 743081);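 note: compound given together with 17beta-estradiol as the ER stimulus; series mostly up to about 70 µM; nearly all actives have a fitted effect of over 45% in size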
# Aromatase (Homo sapiens) = Aromatase (Homo sapiens) (UniProt P11511); assay: qHTS assay to identify aromatase inhibitors (AID 743083); note: series mostly up to about 70 µM; nearly all actives have a fitted effect of over 55% in size
# [12] = target: Estrogen receptor (Homo sapiens) (UniProt P03372); assay: qHTS assay to identify small molecule antagonists of the estrogen receptor alpha (ER-alpha) signaling pathway (AID 743069; active = well fitted curve in the direction sought with a large enough effect in the signal ratio in the repeat runs, not every such curve was filed as active; inconclusive = weak or mixed curves, or effect the other way; inactive = no such curve, though single readings can be large or run the other way; the % refers to the signal ratio)
# In short: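 Beta-lactamase FRET fluorescence is read after 2 hr at room temperature with LiveBLAzer B/G substrate. Before that, ER-alpha-bla HEK293 cells sit 4 hr after plating, then receive compound plus 17beta-estradiol and incubate 18 hr at 37C.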
# [13] = target: Estrogen receptor (Homo sapiens) (UniProt P03372); assay: qHTS assay to identify small molecule agonists of the estrogen receptor alpha (ER-alpha) signaling pathway (AID 743075; calls by dose curve;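 note: HEK293 GripTite cells with ER-alpha and UAS-driven beta-lactamase reporter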; note: potency is the fitted concentration of half-maximal effect)
# [14] = target: Estrogen receptor (Homo sapiens) (UniProt P03372); assay: qHTS assay to identify small molecule agonists of the estrogen receptor alpha (ER-alpha) signaling pathway using the BG1 cell line (AID 743079); note: nearly all actives have a fitted effect of over 20% in size; note: potency is the fitted concentration of half-maximal effect
# [15] = qHTS assay to identify small molecule antagonists of the estrogen receptor alpha (ER-alpha) signaling pathway using the BG1 cell line (AID 743080; calls by dose curve;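 note: BG1 cells stimulated with 17beta-estradiol alongside compound; nearly all actives have a fitted effect of over 25% in size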; note: potency is the fitted concentration of half-maximal effect)
# In short: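 Readout is ONE-Glo luminescence, taken 30 min at room temperature after reagent addition, preceded by a CellTiter-Fluor viability read; BG1-Luc-4E2 cells had received compound and 17beta-estradiol for 21.5 h at 37 C.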
# [16] = target: Androgen receptor (Homo sapiens) (UniProt P10275); assay: qHTS assay to identify small molecule antagonists of the androgen receptor (AR) signaling pathway (AID 743035; active = well fitted inhibition curve with a large enough effect in the signal ratio in the repeat runs, not every such curve was filed as active; inconclusive = weak or mixed curves, or effect the other way; inactive = no such curve, though single readings can be large or run the other way; the % refers to the signal ratio)
# In short: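 AR-bla HEK293 reporter cells; 4 h settle at 37C/5% CO2; compound + R1881 agonist, 16 h at 37C; LiveBLAzer B/G FRET substrate 2 h RT; fluorescence intensity read. qHTS format.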
# [17] = target: Androgen receptor (Homo sapiens) (UniProt P10275); assay: qHTS assay to identify small molecule agonists of the androgen receptor (AR) signaling pathway (AID 743036; active = well fitted activation curve with a large enough effect in the signal ratio in the repeat runs, with a control signal flat, not every such curve was filed as active; inconclusive = weak or mixed curves, or effect the other way; inactive = no such curve, though single readings can be large or run the other way; the % refers to the signal ratio)
# In short: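 Agonist activity was scored by beta-lactamase reporter fluorescence in stably transfected HEK293 cells exposed to compounds for 16 h at 37C and 5% CO2. Substrate loading took 2 h at room temperature.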
# [18] = target: Androgen receptor (Homo sapiens) (UniProt P10275); assay: qHTS assay to identify small molecule agonists of the androgen receptor (AR) signaling pathway using the MDA cell line (AID 743040; note: nearly all actives have a fitted effect of over 20% in size)
# In short: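 Luciferase read-out, ONE-Glo, 30 min RT. Cells: MDA-kb2 AR-luc, MMTV promoter with AR and GR response elements. Compound exposure 16 h, 37C, 0% CO2, after 5 h pre-incubation. qHTS agonist mode.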
# [19] = target: Androgen receptor (Homo sapiens) (UniProt P10275); assay: qHTS assay to identify small molecule antagonists of the androgen receptor (AR) signaling pathway using the MDA cell line (AID 743042; note: nearly all actives have a fitted effect of over 55% in size)
# In short: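 MDA-kb2 breast carcinoma cells carrying MMTV-luciferase (AR/GR responsive) were co-treated with compounds and the agonist R1881 for 16 h at 37C. Inhibition read as ONE-Glo luminescence; CellTiter-Fluor fluorescence measured in parallel for cytotoxicity.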
# Chain of Aromatase (Homo sapiens) (P11511 whole entry, looked up): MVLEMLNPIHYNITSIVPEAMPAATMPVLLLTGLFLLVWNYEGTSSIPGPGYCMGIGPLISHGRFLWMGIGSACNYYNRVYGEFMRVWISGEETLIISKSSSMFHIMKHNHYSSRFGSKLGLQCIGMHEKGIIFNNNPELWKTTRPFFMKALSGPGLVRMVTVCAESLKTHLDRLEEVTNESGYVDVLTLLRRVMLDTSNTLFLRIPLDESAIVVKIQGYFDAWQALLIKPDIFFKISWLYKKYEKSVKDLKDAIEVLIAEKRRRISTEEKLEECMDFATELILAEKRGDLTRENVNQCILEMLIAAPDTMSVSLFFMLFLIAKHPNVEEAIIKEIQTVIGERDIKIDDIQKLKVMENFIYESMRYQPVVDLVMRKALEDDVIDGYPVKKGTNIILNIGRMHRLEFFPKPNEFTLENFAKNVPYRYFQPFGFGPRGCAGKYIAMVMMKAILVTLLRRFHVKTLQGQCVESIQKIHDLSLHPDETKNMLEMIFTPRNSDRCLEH
# Chain of Androgen receptor (Homo sapiens) (P10275 whole entry, looked up): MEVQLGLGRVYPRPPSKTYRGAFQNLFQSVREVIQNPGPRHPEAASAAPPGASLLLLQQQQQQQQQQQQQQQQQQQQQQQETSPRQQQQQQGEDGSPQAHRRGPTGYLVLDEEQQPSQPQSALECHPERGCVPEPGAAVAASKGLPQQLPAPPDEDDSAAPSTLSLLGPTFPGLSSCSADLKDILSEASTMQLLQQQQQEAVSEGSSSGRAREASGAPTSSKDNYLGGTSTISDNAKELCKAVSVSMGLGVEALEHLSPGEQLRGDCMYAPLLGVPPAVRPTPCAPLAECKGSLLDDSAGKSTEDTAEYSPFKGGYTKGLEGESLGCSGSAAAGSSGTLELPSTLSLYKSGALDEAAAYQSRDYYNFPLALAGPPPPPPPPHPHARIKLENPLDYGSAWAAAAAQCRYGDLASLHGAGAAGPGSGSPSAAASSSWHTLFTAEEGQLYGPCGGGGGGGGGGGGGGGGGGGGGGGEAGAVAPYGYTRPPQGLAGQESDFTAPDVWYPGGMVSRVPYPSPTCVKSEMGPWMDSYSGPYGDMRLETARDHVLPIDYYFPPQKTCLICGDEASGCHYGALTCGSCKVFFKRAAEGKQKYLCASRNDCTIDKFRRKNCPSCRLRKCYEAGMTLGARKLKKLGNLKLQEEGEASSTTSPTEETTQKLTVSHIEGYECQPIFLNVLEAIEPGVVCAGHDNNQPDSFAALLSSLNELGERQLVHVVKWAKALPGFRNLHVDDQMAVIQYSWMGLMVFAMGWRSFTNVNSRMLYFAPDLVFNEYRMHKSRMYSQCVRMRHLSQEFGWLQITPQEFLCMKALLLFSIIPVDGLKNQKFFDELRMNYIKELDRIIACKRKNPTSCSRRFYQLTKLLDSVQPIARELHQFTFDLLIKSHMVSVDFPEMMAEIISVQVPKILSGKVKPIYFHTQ
# Chain of Estrogen receptor (Homo sapiens) (P03372 whole entry, looked up): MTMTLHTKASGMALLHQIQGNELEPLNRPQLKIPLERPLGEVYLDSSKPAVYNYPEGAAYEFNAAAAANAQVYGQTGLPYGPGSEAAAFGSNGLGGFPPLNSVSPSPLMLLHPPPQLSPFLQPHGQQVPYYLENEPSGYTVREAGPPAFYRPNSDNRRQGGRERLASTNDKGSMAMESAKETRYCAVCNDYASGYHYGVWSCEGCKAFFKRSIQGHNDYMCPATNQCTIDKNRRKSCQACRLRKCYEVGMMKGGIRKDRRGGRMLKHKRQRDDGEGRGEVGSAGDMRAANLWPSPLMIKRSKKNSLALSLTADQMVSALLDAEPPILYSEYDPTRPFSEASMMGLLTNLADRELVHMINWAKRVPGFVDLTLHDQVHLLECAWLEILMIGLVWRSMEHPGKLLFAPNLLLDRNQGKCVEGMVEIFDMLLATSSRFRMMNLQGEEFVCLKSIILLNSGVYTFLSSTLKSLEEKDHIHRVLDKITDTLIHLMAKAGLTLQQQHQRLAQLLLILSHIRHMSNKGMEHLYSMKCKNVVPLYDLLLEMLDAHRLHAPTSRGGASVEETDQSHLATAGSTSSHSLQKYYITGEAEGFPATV
SMILES,outcome [1],Potency [2],Potency [3],Potency [4],outcome [5],outcome [6],Potency [7],Potency [8],outcome [9],Potency [10],outcome [11],Potency (Aromatase (Homo sapiens)),Potency [12],Potency [13],Potency [14],Potency [15],Potency [16],outcome [17],outcome [18],outcome [19]
Clc1cccc(Cl)c1Cl,inactive,inactive,inactive,inactive,inactive,inactive,inactive,inactive,inactive,inactive,inactive,inactive,,,,,,,,
CCOP(=S)(OCC)Oc1cnc2ccccc2n1,inactive,54.5 µM (active),27.3 µM (active),27.3 µM (active),inactive,inactive,inactive,inactive,inactive,inactive,inactive,inactive,inactive,inactive and 17.4 µM [inconclusive] (active),inactive and 15.4 µM (active),inactive,,,,
CC1C=[C-]C=C1.[C-]#[O+].[C-]#[O+].[C-]#[O+].[Mn],inactive,inactive,inactive,inactive,inactive,inactive,inactive,inactive,inactive,inactive,inactive,inactive,inactive,inactive,inactive,inactive,,,,
CC(C)(Cl)Cl,inactive,inactive,inactive,inactive,inactive,inactive,inactive,inactive,inactive,inactive,inactive,inactive,,,,,,,,
COCCl,inactive,inactive,inactive and 13.8 µM (active),inactive,inactive,inactive,inactive,inactive,inactive,inactive,inactive,inactive,,,,,inactive,inactive,inactive,inactive
Cn1cc(-c2ccccc2)c(=O)c(-c2cccc(C(F)(F)F)c2)c1,inactive,inactive,inactive,61.1 µM (active),inactive,inactive,inactive,,inactive,inactive,inactive,inactive,inactive,inactive,inactive,inactive,,,,
COC(=O)c1ccccc1C(=O)OC,inactive,inactive,inactive,inactive,inactive,inactive,inactive,inactive,inactive,inactive,inactive,inactive,inactive,inactive,inactive,inactive,,,,
NCCc1ccc(O)cc1,inactive,inactive,inactive,inactive,inactive,inactive,inactive,inactive,inactive,inactive,inactive,inactive,inactive,inactive,inactive and 68 µM (active),inactive,,,,
CCCN(CCC)c1c([N+](=O)[O-])cc(C(F)(F)F)cc1[N+](=O)[O-],inactive,inactive,inactive,inactive,inactive,inactive,,,inactive,inactive,inactive,inactive,inactive,inactive,inactive,inactive,inactive,inactive,inactive,inactive
Cc1[nH]c(=O)n(C(C)(C)C)c(=O)c1Cl,inactive,inactive,inactive,inactive,inactive,,inactive,inactive,inactive,inactive,inactive,inactive,inactive,inactive,inactive,inactive,inactive,inactive,inactive,inactive
O=S(=O)(c1ccc(Cl)cc1)c1cc(Cl)c(Cl)cc1Cl,inactive,inactive and 48.6 µM (active),inactive and 61.1 µM (active),inactive and 54.5 µM (active),inactive,inactive,inactive,inactive,inactive,inactive,inactive,inactive,inactive,inactive,,48.6 µM (active),,,,
Oc1ccccc1Cl,inactive,inactive,inactive,inactive,inactive,inactive,inactive,inactive,inactive,inactive,inactive,inactive,,,,,,,,
O=c1[nH]c(=O)[nH]c(=O)[nH]1,inactive,inactive,inactive,inactive,inactive,inactive,inactive,inactive,inactive,inactive,inactive,inactive,,,,,inactive,inactive,inactive,inactive
Nc1c(Cl)c(Cl)nc(C(=O)O)c1Cl,inactive,inactive,inactive,inactive,inactive,inactive,inactive,inactive,inactive,inactive,inactive,inactive,inactive,inactive,inactive,inactive,,,,
O=NN1CCCCCCC1,inactive,inactive,inactive,inactive,inactive,inactive,inactive,inactive,inactive,inactive,inactive,inactive,inactive,inactive,,inactive,,,,
C#CCN(C)[C@H](C)Cc1ccccc1,inactive,inactive,inactive,inactive,inactive,inactive,inactive,inactive,inactive,inactive,inactive,inactive,inactive,inactive,inactive,inactive,,,,
CNC(=O)Oc1ccccc1OC(C)C,inactive,inactive,inactive,inactive,inactive,inactive,inactive,inactive,inactive,inactive,inactive,inactive,inactive,inactive,inactive,inactive,,,,
